Several values for one entry are separate records, joined by “and”; a condition that tells them apart may be missing. Identical values can stand only once. Records with an inconclusive call do not appear. Entries that show only a call come without a potency. Activity calls are given as the source filed them. Calls follow the shape of the dose curve; as a rule, active = well fitted cell-killing curve with a large enough effect in the repeat runs; inconclusive = weak or mixed curves; inactive = flat fitted curve, though single readings scatter.
Test: qHTS RealTime-Glo MT Cell Viability Assay in HepG2 cells - 16 hour (AID 1224885); also: nearly all actives have a fitted effect of over 50% in size
Details: RealTime-Glo luminescence; series mostly up to 76.8 µM
From the text: U.S. Tox21 Program National Center for Advancing Translational Sciences [NCATS] NIH Chemical Genomics Center [NCGC] U.S. Environmental Protection Agency [EPA] National Institutes of Environmental Health Sciences [NIEHS] National Toxicology Program [NTP] U.S. Food and Drug Administration [FDA] Tox21 Assay Overview: Measure of cell viability is critical in the cell-base assay. Analysis of cell viability is necessary for the characterization of cell responses to cytotoxic drugs and environmental stress. A RealTime-Glo MT Cell Viability Assay to monitor cell viability in real time of continues cell culture during 40 hours of compound treatment was used to screen Tox21 10K library compounds in HepG2 cells. The RealTime-Glo MT Cell Viability Assay is a nonlytic, homogeneous, bioluminescent method to measure cell viability in real time using a simple, plate-based method. The assay involves adding NanoLuc luciferase and a cell-permeant prosubstrate to cells in culture. Viable cells reduce the proprietary prosubstrate to generate a substrate for NanoLuc luciferase. This substrate diffuses from cells into the surrounding culture medium, where it is rapidly used by the NanoLuc Enzyme to produce a luminescent signal. The signal correlates with the number of viable cells, making the assay well suited for cytotoxicity studies.
Tox21 Assay Protocol Summary: The mixture of HepG2 cell suspension and reagents were dispensed at 600cells/6 ul/well in 1536-well tissue culture treated black solid bottom plates using a Multidrop dispenser. After the assay plates were incubated at a 37 C/5% CO2 incubator for 5 hours, 23 nL of compounds dissolved in DMSO, positive and negative controls was transferred to the assay plate by a pintool work station. The plates were incubated at 37 C for 40 hours. The luminescence intensity were measured at 0h, 8h, 16h, 24h, 32h and 40h time points using ViewLux plate reader during compound treatment.
Potency is read from the fitted curve at half-maximal effect.

SMILES | Potency
CC(C)c1ccc(CO)cc1 | inactive
Cc1cc(C)cc(C)c1 | inactive
CCCCC(CC)COC(=O)Cl (stereo not given) | inactive
CCCCN(CC)c1c([N+](=O)[O-])cc(C(F)(F)F)cc1[N+](=O)[O-] | inactive
C=C(C)C(=O)OCC1CO1 (stereo not given) | inactive
C=CCc1ccc2c(c1)OCO2 | inactive
CC1(C)C(C=C(Cl)Cl)C1C(=O)OC(C#N)c1cccc(Oc2ccccc2)c1 (stereo not given) | inactive
Cc1ccc(N)c(N)c1 | inactive
COc1ccc(C=O)cc1 | inactive
ClC1C(Cl)C(Cl)C(Cl)C(Cl)C1Cl (stereo not given) | inactive
CCCCNC(=O)n1c(NC(=O)OC)nc2ccccc21 | inactive
C=CC(=O)OCCO | inactive
O=P(Oc1ccccc1)(Oc1ccccc1)Oc1ccccc1 | inactive
CN(C)C(=O)Nc1ccc(Cl)cc1 | inactive
Cc1cccc(N)c1N | inactive
N#Cc1cc(Br)c(O)c(Br)c1 | inactive
O=C(Nc1ccc(Br)cc1)c1cc(Br)cc(Br)c1O | inactive
Clc1nc(Cl)nc(Cl)n1 | inactive
O=C(O)C(F)(F)C(F)(F)C(F)(F)C(F)(F)C(F)(F)C(F)(F)C(F)(F)F | inactive
c1ccc(NNc2ccccc2)cc1 | inactive

SMILES | Potency
CC(O)CCO (stereo not given) | inactive
CC(C)N(C(=O)SCC(Cl)=C(Cl)Cl)C(C)C | inactive
C[C@]12CCC(=O)C(O)=C1CC[C@@H]1[C@@H]2CC[C@]2(C)C(=O)CC[C@@H]12 | inactive
CCOCN(C(=O)CCl)c1c(C)cccc1CC | inactive
CC(C)=CC1C(C(=O)OCc2coc(Cc3ccccc3)c2)C1(C)C (stereo not given) | inactive
CCCCOCCOP(=O)(OCCOCCCC)OCCOCCCC | inactive
S=C1NCCN1 | inactive
CCOc1cc(Oc2ccc(C(F)(F)F)cc2Cl)ccc1[N+](=O)[O-] | inactive
C=C(C)[C@H]1Cc2c(ccc3c2O[C@@H]2COc4cc(OC)c(OC)cc4[C@@H]2C3=O)O1 | 31.3 µM (active) and 27.5 µM (active)
O=C1C=CC(=O)C=C1 | inactive
COP(=S)(OC)Oc1cc(Cl)c(Cl)cc1Cl | inactive
Nc1ccc(Cl)cc1N | inactive
CNC(=O)Oc1cccc2c1OC(C)(C)O2 | inactive
O=P(O)(O)CCCl | inactive
c1cc(OCC2CO2)ccc1Cc1ccc(OCC2CO2)cc1 (stereo not given) | inactive
NCc1cccnc1 | inactive
Nc1ccncc1 | inactive
CC(C)(OOC(C)(C)c1ccccc1)c1ccccc1 | inactive
C1=Cc2cccc3cccc1c23 | inactive
c1ccc(P(c2ccccc2)c2ccccc2)cc1 | inactive

Reference: PubChem BioAssay (Tox21)
